According to PubChem BioAssay AID803 (The Scripps Research Institute Molecular Screening Center, 2007):
Hit rate of the full screen: of about 140,000 compounds, about 680 (0.49%) were called active. This is one part of a sample in which actives are shown more often than they occur. Cut-off read from the data, not from the text of the source: active = activation above about 5% (passing the limit was not always enough); inactive = the rest.

Target: Galanin receptor type 2 (Homo sapiens) (UniProt O43603)
Assay: human galanin receptor 2 activators – cell-based, primary screen (AID 803);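 note: 0% = vehicle buffer wells and 100% = reference agonist at full effect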
Settings: GALR2-expressing cells, agonist activation read-out; at 5.6 µM; stronger effect = higher value

Galanin receptor type 2 (Homo sapiens), sequence (O43603 whole entry, looked up): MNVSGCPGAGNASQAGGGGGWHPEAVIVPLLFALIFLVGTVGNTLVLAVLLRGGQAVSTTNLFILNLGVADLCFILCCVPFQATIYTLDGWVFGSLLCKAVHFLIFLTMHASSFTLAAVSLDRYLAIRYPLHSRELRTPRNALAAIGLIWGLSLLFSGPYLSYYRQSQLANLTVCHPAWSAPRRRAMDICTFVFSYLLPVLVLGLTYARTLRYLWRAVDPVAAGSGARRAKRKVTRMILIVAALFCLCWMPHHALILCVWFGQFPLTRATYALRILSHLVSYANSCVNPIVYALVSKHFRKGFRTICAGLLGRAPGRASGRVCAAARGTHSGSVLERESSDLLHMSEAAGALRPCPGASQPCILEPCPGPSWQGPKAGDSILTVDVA

SMILES | activation
CCCNC(=O)c1c(N)n(-c2ccc(S(N)(=O)=O)cc2)c2nc3ccccc3nc12 | 35.1% (active)
COc1ccc(C2=NN(C(=O)c3cccnc3)C(c3ccccc3)C2)cc1 (configuration not stated) | -0.17% (inactive)
CC12CN3CC(C)(CN(C1)C3c1ccc(Cl)cc1Cl)C2=O (configuration not stated) | -0.09% (inactive)
COc1ccc(/C(N)=N/OC(=O)CCCc2ccccc2)cc1 | -0.21% (inactive)
CN(C)CCCn1c(N)c(C#N)c2nc(C#N)c(C#N)nc21 | 5.27% (inactive)
NNC(=O)c1ccc(Cl)cc1Cl | 0.25% (inactive)
C=CCN(CC=C)S(=O)(=O)c1ccc(C(=O)Nc2sc3c(c2C(N)=O)CCCCC3)cc1 | -0.72% (inactive)
Cc1ccc(Cc2c(C)nc3nc(SCC(=O)NCCN4CCOCC4)nn3c2C)cc1 | 24.8% (active)
Cc1ccccc1N(C(=O)Cc1cccs1)C(C(=O)NC1CCCCC1)c1cn(C)nc1C (configuration not stated) | -0.31% (inactive)
CC(=O)c1ccc(NC(=O)Nc2ccc([N+](=O)[O-])cc2C)cc1 | -1.71% (inactive)
CCOC(=O)c1oc2c(CN3CCN(C)CC3)c(O)ccc2c(=O)c1-c1ccc(Br)cc1 | -1.12% (inactive)
Cc1ccc(NC(=S)NCCN2CCOCC2)cc1 | -2.96% (inactive)
Cc1ccc(C(=O)Nc2ccc(C)c(S(=O)(=O)N(C)C)c2)s1 | 0.14% (inactive)
O=C(Nc1cccc(Cl)c1)Nc1ccccc1NS(=O)(=O)c1cccs1 | -0.87% (inactive)
OC(COCc1ccco1)CN1CCN(c2ccccc2)CC1 (configuration not stated) | -1.72% (inactive)
C/C(CC(=O)Nc1cccc(F)c1)=N\NC(=O)C(=O)NC1CCCCC1 | -0.33% (inactive)
Cc1ccc2nc(-c3ccccc3)cc(C(=O)O)c2c1 | -0.75% (inactive)
COc1ccccc1C1CC(=O)n2c(nc(-c3ccccc3)c2-c2ccccc2)S1 (configuration not stated) | -1.18% (inactive)
CC1(C)CC(=O)C=C(NCCCNC2CCCCC2)C1 | -0.48% (inactive)
Cc1cccc2cc(CN(Cc3ccc4c(c3)OCO4)Cc3nnnn3C3CCCC3)c(=O)[nH]c12 | 5.7% (active)
Cc1cc(C(=O)N/N=C/c2ccc(O)c([N+](=O)[O-])c2)c(C)n1-c1ccc(F)cc1 | 1.21% (inactive)
Cc1[nH]c2ccccc2c1/C=N\NC(=O)Cn1nnc(-c2ccccc2)n1 | 5.32% (active)
Cc1cc(C)nc(NC(=O)C(C)N2C(=O)c3ccccc3C2=O)n1 (configuration not stated) | -2.31% (inactive)
Cc1cc(C)nc(-n2ncc3c2CC(c2ccc(C(C)C)cc2)CC3=O)n1 (configuration not stated) | 0.11% (inactive)

SMILES | activation
FC(F)(F)c1cc(-c2cccs2)nc(NCc2ccco2)n1 | -1.85% (inactive)
Cc1cnc(NC(=O)CSc2nnc(-c3ccc(Cl)cc3Cl)n2N)s1 | -1.9% (inactive)
COc1ccc(S(=O)(=O)NC(C)C(=O)Nc2cccc([N+](=O)[O-])c2)cc1 (configuration not stated) | -0.92% (inactive)
CCc1nnc(NS(=O)(=O)c2ccc(N=Cc3c(C)[nH]n(-c4ccc(C)cc4)c3=O)cc2)s1 | -3.95% (inactive)
COc1ccc(C(=O)OCC(=O)NC(=O)CCSc2ccccc2)cc1 | -1.93% (inactive)
O=c1oc2cc(O)ccc2cc1-c1ccc(F)cc1 | 14.9% (active)
CC(=O)Nc1ccc(/C(C)=N/NC(=O)CN(c2ccccc2Br)S(C)(=O)=O)cc1 | -0.42% (inactive)
COc1cc(NC(=O)c2cc([N+](=O)[O-])ccc2Br)ccc1NC(=O)c1ccco1 | -2.01% (inactive)
Cc1c(C(=O)c2cccc([N+](=O)[O-])c2)c2ccccn2c1CCC#N | 0.65% (inactive)
Cc1cc(O)ccc1NC1=CC(=O)CC(C)(C)C1 | -0.24% (inactive)
Cn1ncc2c(NNC(=O)Cc3cccc4ccccc34)ncnc21 | 0.28% (inactive)
O=S(=O)(c1ccc(F)cc1)N1CCN(C(=S)NC2CCCC2)CC1 | -1.23% (inactive)
Cc1noc(/C=C/c2ccco2)c1S(=O)(=O)N1CCC(C(=O)Nc2ccc(Cl)cn2)CC1 | -1.28% (inactive)
O=C(Nc1cccc(NC(=O)N2CCN(c3ccccc3)CC2)c1)N1CCN(c2ccccc2)CC1 | -2.65% (inactive)
CNC(=S)N/N=C/c1ccc(OCc2ccccc2)c(Br)c1 | 7.44% (active)
COc1ccc(Nc2cc(C)nc(-n3nc(C)cc3C)n2)cc1 | 0.3% (inactive)
COc1ccc2nc(Nc3nc4ccc(NC(C)=O)cc4s3)sc2c1 | 2.62% (inactive)
Cc1ccsc1C(C(=O)NC1CCCCC1)N(C(=O)Cc1cccs1)C1CC1 (configuration not stated) | 0.48% (inactive)
O=C(COC(=O)CCCNC(=O)c1ccc(Cl)cc1)Nc1cc(Cl)ccc1Cl | -0.66% (inactive)
CCN(C(=O)CSc1ncn[nH]1)c1cccc2ccccc12 | 144% (active)
CC(=O)N(Cc1cccs1)C1CCOC(C)(C)C1 (configuration not stated) | 36.2% (active)
Cc1cccn2c(=O)c3cc(C#N)c(=O)n(CCCN4CCOCC4)c3nc12 | 2.81% (inactive)
CCCCCOc1ccc(CSC2=NCCN2)cc1[N+](=O)[O-] | 0.31% (inactive)
